In PubChem BioAssay (Tox21):
Several values for one entry are separate records, joined by “and”; a condition that tells them apart may be missing. Equal entries are not always repeated. Records with an inconclusive call do not appear. Entries that show only a call come without a potency. Where a structure was tested more than once in an assay, its records may differ in their call. Activity calls are given as the source filed them. Unless noted, calls come from the whole dose curve; as a rule, active = well fitted curve in the direction sought with a large enough effect in the repeat runs; inconclusive = weak or mixed curves; inactive = no such curve, though single readings can be large; an effect the other way counts as inactive or inconclusive.

Experiments:
[1] = target: Retinoic acid receptor RXR-alpha (Homo sapiens) (UniProt P19793); assay: qHTS assay to identify small molecule agonists of the RXR signaling pathway (AID 1159527; calls by dose curve; note: nearly all actives have a fitted effect of over 35% in size; note: potency is the fitted concentration of half-maximal effect)
Sequence of Retinoic acid receptor RXR-alpha (Homo sapiens) (P19793 whole entry, looked up): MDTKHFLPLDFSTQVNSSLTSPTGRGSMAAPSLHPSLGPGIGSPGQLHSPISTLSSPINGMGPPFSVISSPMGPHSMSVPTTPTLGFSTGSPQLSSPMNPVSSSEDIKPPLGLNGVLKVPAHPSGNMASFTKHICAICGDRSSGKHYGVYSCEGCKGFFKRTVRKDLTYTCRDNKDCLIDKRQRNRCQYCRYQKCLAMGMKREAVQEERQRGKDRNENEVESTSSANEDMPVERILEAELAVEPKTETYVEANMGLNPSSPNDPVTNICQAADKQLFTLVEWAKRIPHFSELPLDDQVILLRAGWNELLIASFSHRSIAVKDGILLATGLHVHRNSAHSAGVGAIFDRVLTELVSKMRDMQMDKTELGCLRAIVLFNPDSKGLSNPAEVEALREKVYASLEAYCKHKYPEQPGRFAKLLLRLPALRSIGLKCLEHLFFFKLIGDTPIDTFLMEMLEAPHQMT
How it was run: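 Agonist-mode beta-lactamase reporter assay: HEK 293T RXR-alpha-UAS-bla cells treated 16 hr at 37 C with compounds, 9-cis retinoic acid as positive control. LiveBLAzer FRET substrate, 405 nm excitation, 460/530 nm emission.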

[2] = qHTS assay to identify small molecule agonists of the RXR signaling pathway - cell viability counter screen (AID 1159529); note: nearly all actives have a fitted effect of over 50% in size; note: potency is the fitted concentration of half-maximal effect; for activity change, negative = cytotoxicity: series mostly up to about 77 µM
How it was run: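 CellTiter-Glo luminescence gave viability in the wells also read for beta-lactamase. Cells (RXR-alpha-UAS-bla HEK 293T, 2% charcoal-stripped FBS medium) had 5 hr plating, then 16 hr compound exposure at 37 C; tetraoctyl ammonium bromide served as positive control.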

[3] = qHTS assay to identify small molecule antagonists of the retinoid acid receptor (RAR) signaling pathway - cell viability counter screen (AID 1159551); note: nearly all actives have a fitted effect of over 35% in size
How it was run: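 Retinol-stimulated (1 uM final) C3RL4 cells, compound 6 h, 37 C; readout CellTiter-Glo luminescence (ATP) after 30 min RT incubation.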

[4] = qHTS assay to identify small molecule antagonists of the retinoic acid receptor (RAR) signaling pathway (AID 1159552; note: nearly all actives have a fitted effect of over 50% in size)
How it was run: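 Luminescent RARE reporter read-out in C3RL4 cells: 6 hr co-treatment at 37 C of test compounds with retinol at 1 uM final. Cells plated overnight beforehand; luciferase reagent incubated 30 min at room temperature before reading.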

[5] = qHTS assay to identify small molecule agonists of the retinoic acid receptor (RAR) signaling pathway (AID 1159553); note: potency is the fitted concentration of half-maximal effect
How it was run: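 Reporter readout comes from luciferase under RARE control in C3RL4 cells; compound exposure lasts 6 hr at 37 C in 5% CO2, and luminescence is recorded following a 30 min room-temperature incubation with reagent.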

[6] = qHTS assay to identify small molecule antagonists of the estrogen related receptor (ERR) signaling pathway from Tox21 library - cell viability counter screen (AID 1224834); note: nearly all actives have a fitted effect of over 30% in size; note: potency is the fitted concentration of half-maximal effect
How it was run: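 After 17.5 h of compound exposure at 37 C, ERR cells are incubated with CellTiter-Fluor for 30 min and fluorescence intensity serves as the viability measure.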

[7] = target: Luciferin 4-monooxygenase (Photinus pyralis) (UniProt P08659); assay: qHTS assay to identify small molecule inhibitors of firefly luciferase (AID 1224835); note: nearly all actives have a fitted effect of over 25% in size; note: potency is the fitted concentration of half-maximal effect
Sequence of Luciferin 4-monooxygenase (Photinus pyralis) (P08659 whole entry, looked up): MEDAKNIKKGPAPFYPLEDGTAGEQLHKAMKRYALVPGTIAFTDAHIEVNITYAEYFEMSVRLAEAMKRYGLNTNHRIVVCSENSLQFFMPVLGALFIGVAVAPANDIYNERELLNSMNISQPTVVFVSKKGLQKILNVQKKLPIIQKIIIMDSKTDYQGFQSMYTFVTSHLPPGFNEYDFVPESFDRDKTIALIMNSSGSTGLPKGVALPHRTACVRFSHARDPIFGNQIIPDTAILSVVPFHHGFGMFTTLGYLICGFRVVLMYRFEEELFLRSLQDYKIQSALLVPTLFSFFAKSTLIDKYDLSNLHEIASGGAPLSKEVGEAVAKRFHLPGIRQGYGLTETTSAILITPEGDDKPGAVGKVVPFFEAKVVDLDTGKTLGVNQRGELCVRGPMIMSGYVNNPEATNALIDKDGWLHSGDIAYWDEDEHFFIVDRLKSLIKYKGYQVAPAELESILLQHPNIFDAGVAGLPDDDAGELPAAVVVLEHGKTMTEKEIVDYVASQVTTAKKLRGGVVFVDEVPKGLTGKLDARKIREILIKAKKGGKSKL
How it was run: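 Inhibition of purified Photinus luciferase is measured by luminescence. Substrate levels (D-luciferin, ATP) sit at their KM values. Each compound is tested in a concentration series.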

[8] = qHTS assay to identify small molecule agonists of the constitutive androstane receptor (CAR) signaling pathway - cell viability counter screen (AID 1224836); note: series mostly up to about 92 µM; nearly all actives have a fitted effect of over 45% in size
How it was run: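 Cell viability multiplexed with the CAR agonist screen: CellTiter-Fluor fluorescence after 23 hr at 37 C. HepG2-CYP2B6-hCAR cells got compounds at 15 concentrations with PK11195 at 0.75 uM final.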

[9] = qHTS assay to identify small molecule antagonists of the estrogen related receptor (ERR) signaling pathway - cell viability counter screen (AID 1224818); note: series mostly up to about 46 µM
How it was run: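 After a 6 h pre-incubation, ERR cells were dosed by pin tool with compounds, positive/negative controls or DMSO alone. Following 17.5 h at 37 C and 30 min with CellTiter-Fluor, fluorescence was recorded.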

[10] = qHTS assay to identify small molecule antagonists of the estrogen related receptor signaling pathway with the pleiotropic PPARgamma coactivator (PGC) cell viability counter screen (AID 1224822; note: series mostly up to about 46 µM)
How it was run: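 PGC/ERR cells were plated at 2,000 per well and allowed 6 h to settle before compound addition. Following 17.5 h at 37 C, CellTiter-Fluor reagent was added and fluorescence was read 30 min later.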

Compound | Potency [1] | Potency [2] | outcome [3] | Potency [4] | Potency [5] | Potency [6] | Potency [7] | Potency [8] | outcome [9] | outcome [10] | activation [1] | activity change, negative = cytotoxicity [2] | viability change, negative = cytotoxic [6]
O=C(Oc1ccccc1)c1ccccc1 | inactive | inactive | inactive | inactive | inactive | inactive | inactive and 71 µM (active) | inactive | – | – | – | – | –
CCOC(=O)NNc1nncc2ccccc12 | inactive | inactive | inactive | inactive | inactive | inactive | inactive | inactive | – | – | – | – | –
O=C(CC(C(=O)OC1CCCCC1)S(=O)(=O)O)OC1CCCCC1 (stereo not given) | inactive | inactive | inactive | inactive | inactive | inactive | inactive | inactive | – | – | – | – | –
c1ccc2c(c1)ccc1ccccc12 | inactive | inactive | inactive | inactive | inactive | inactive | 34.6 µM (active) and 56.4 µM (active) | inactive | – | – | – | – | –
CCc1cccc(C)c1N | inactive | inactive | inactive | inactive | inactive | inactive | inactive | inactive | – | – | – | – | –
CC1=CCC2CC1C2(C)C (stereo not given) | inactive | inactive | inactive | inactive | inactive | inactive | inactive | inactive | – | – | – | – | –
CC(=O)Nc1ccccc1 | inactive | inactive | inactive | inactive | inactive | inactive | inactive | inactive | – | – | – | – | –
CCCCOC(=O)COc1ccc(Cl)cc1Cl | inactive | inactive | inactive | inactive | inactive | inactive | 9.05 µM (active) and 10 µM (active) | inactive | – | – | – | – | –
C=CCNC(N)=S | inactive | 38 µM (active) and inactive | inactive | inactive | inactive | inactive | inactive | inactive | – | – | – | – | –
Fc1ccc(Br)cc1 | inactive | inactive | inactive | inactive | inactive | inactive | inactive | inactive | – | – | – | – | –
CCC(O)OC(O)CC (stereo not given) | inactive | inactive | inactive | inactive | inactive | inactive | inactive | inactive | – | – | – | – | –
O=S1(=O)CC=CC1 | inactive | inactive | inactive | inactive | inactive | inactive | inactive | inactive | – | – | – | – | –
O=C(O)CC(C(=O)O)C(CC(=O)O)C(=O)O (stereo not given) | inactive | inactive | inactive | inactive | inactive | inactive | inactive | inactive | – | – | – | – | –
CCCCC(CC)COC(=O)CS (stereo not given) | inactive | inactive | inactive | inactive | inactive | inactive | inactive | inactive | – | – | – | – | –
C=C(C)C(=O)OCCOCCOCCOC(=O)C(=C)C | inactive | inactive | inactive | inactive | inactive | inactive | inactive | inactive | – | – | – | – | –
CCCCCCOCCO | inactive | inactive | inactive | inactive | inactive | inactive | inactive | inactive | – | – | – | – | –
O=C(O)CCCC[C@@H]1SC[C@@H]2NC(=O)N[C@@H]21 | inactive | inactive | inactive | inactive | inactive | inactive | inactive | inactive | – | – | – | – | –
O=C1CCC(N2C(=O)c3ccccc3C2=O)C(=O)N1 (stereo not given) | inactive | inactive | inactive | inactive | inactive | inactive | inactive | inactive | inactive | inactive | – | – | –
O=C(O)c1ccccc1C(c1ccc(O)cc1)c1ccc(O)cc1 | inactive | inactive | inactive | inactive | inactive | inactive | inactive | inactive | – | – | – | – | –
CCCCCCCCCCCCS | inactive | inactive | inactive | inactive | inactive | inactive | inactive | inactive | – | – | – | – | –
Cc1cc(C)c(C)cc1C | inactive | inactive | inactive | inactive | inactive | inactive | inactive | inactive | – | – | – | – | –
CC(=O)CC(=O)Nc1ccccc1C | inactive | inactive | inactive | inactive | inactive | inactive | inactive | inactive | – | – | – | – | –
N[C@@H](Cc1cc(I)c(Oc2cc(I)c(O)c(I)c2)c(I)c1)C(=O)O | inactive | inactive | inactive | inactive | inactive | inactive | inactive | inactive | – | – | – | – | –
CCCCCOC(C)=O | 0.279 µM (active) | inactive | inactive | inactive | inactive | inactive | inactive | inactive | – | – | – | – | –
C[C@H]1C[C@@H]2[C@H]([C@@H](O)C[C@@]3(C)[C@H]2CC[C@]3(O)C(=O)CO)[C@@]2(C)C=CC(=O)C=C12 | inactive | inactive | inactive | inactive | inactive | inactive | inactive | inactive | – | – | – | – | –
c1ccc2scnc2c1 | inactive | inactive | inactive | inactive | inactive | inactive | inactive | inactive | – | – | – | – | –

Compound | Potency [1] | Potency [2] | outcome [3] | Potency [4] | Potency [5] | Potency [6] | Potency [7] | Potency [8] | outcome [9] | outcome [10] | activation [1] | activity change, negative = cytotoxicity [2] | viability change, negative = cytotoxic [6]
CC(=O)CC(=O)Nc1ccccc1 | inactive | inactive | inactive | inactive | inactive | inactive | inactive | inactive | – | – | – | – | –
C/C=C1/CC2C=CC1C2 (stereo not given) | inactive | inactive | inactive | inactive | inactive | inactive | inactive | inactive | – | – | – | – | –
CCCCCC1=CCCC1=O | inactive | inactive | inactive | inactive | inactive | inactive | inactive | inactive | – | – | – | – | –
OCC(CO)(CBr)CBr | inactive | inactive | inactive | inactive | inactive | inactive | inactive | inactive | – | – | – | – | –
NNc1nncc2ccccc12 | – | – | inactive | inactive | 770 nM (active) and 5.17 µM (active) | – | – | inactive | inactive | inactive | -4.54% [at 15.8 µM] (inactive) | -0.524% [at 15.8 µM] (inactive) | 6.05% [at 19 µM] (inactive)
O=C(O)c1cc(C(=O)O)cc(S(=O)(=O)O)c1 | inactive | inactive | inactive | inactive | inactive | inactive | inactive | inactive | – | – | – | – | –
CCCC(C)=O | inactive | inactive | inactive | inactive | inactive | inactive | inactive | inactive | – | – | – | – | –
CC(=O)Nc1cccc(O)c1 | inactive | inactive | inactive | inactive | inactive | inactive | inactive | inactive | – | – | – | – | –
O=C(O)[C@H](O)[C@@H](O)[C@H](O)[C@H](O)CO | inactive | inactive | inactive | inactive | inactive | inactive | inactive | inactive | – | – | – | – | –
OC[C@H]1O[C@@](CO)(O[C@H]2O[C@H](CO)[C@@H](O)[C@H](O)[C@H]2O)[C@@H](O)[C@@H]1O | inactive | inactive | inactive | inactive | inactive | inactive | inactive | inactive | – | – | – | – | –
C#CCN(C)Cc1ccccc1 | inactive | inactive | inactive | inactive | inactive | inactive | inactive | inactive | inactive | inactive | – | – | –
CN(C)CCC(c1ccccc1)c1ccccn1 (stereo not given) | inactive | inactive | inactive | inactive | inactive | inactive | inactive | inactive | inactive | inactive | – | – | –
OCc1cccnc1 | inactive | inactive | inactive | – | – | inactive | inactive | inactive | – | – | – | – | –
C=C(C)C(=O)O[C@H]1C[C@@H]2CC[C@@]1(C)C2(C)C | inactive | 15.4 µM (active) and inactive | inactive | – | – | 8.58 µM (active) and inactive | 19.9 µM (active) and inactive | – | – | – | – | – | –
O=c1[nH]c(=O)n([C@H]2C[C@H](O)[C@@H](CO)O2)cc1Br | inactive | inactive | inactive | – | – | inactive | inactive | inactive | inactive | inactive | – | – | –
CN(C)CCC(c1ccc(Cl)cc1)c1ccccn1 (stereo not given) | inactive | 55.1 µM (active) | inactive | – | – | 48.7 µM (active) and inactive | – | inactive | inactive | inactive | – | – | –
COc1ccc(NC(C)=O)cc1N | inactive | inactive | inactive | inactive | inactive | inactive | inactive | inactive | – | – | – | – | –
CCCCCCCCCC | inactive | inactive | inactive | – | – | inactive | inactive | inactive | – | – | – | – | –
O=C(O)CCCCCCCCCCC(=O)O | inactive | inactive | inactive | – | – | inactive | inactive | inactive | – | – | – | – | –
CCCCCCCCC/C=C/CC1CC(=O)OC1=O (stereo not given) | inactive | inactive | inactive | – | – | inactive | 71.3 µM (active) | inactive | – | – | – | – | –
CC(C)c1ccc(S(=O)(=O)O)cc1 | inactive | inactive | inactive | – | – | inactive | inactive | inactive | – | – | – | – | –
CC1CCC(C(C)C)C(O)C1 (stereo not given) | inactive | inactive | inactive | inactive | inactive | inactive | inactive | inactive | – | – | – | – | –
Cc1ccc2oc(=O)ccc2c1 | inactive | inactive | inactive | inactive | inactive | inactive | inactive | inactive | – | – | – | – | –
COc1ccc2cc([C@H](C)C(=O)O)ccc2c1 | inactive | inactive | inactive | – | – | inactive | – | inactive | inactive | inactive | – | – | –
O=C(O)c1cc(O)c(O)c(O)c1 | inactive | inactive | inactive | inactive | inactive | 61.7 µM (active) | – | inactive | – | – | – | – | –
CN(C)CCOCCN(C)C | inactive | inactive | inactive | – | – | inactive | inactive | inactive | – | – | – | – | –
